According to PMC5515408, “Sequence-specific DNA binding by MYC/MAX to low-affinity non-E-box motifs”:
Whole data set: some 4,500 sequences, median “log2 normalized fluorescence” near -0.34, cut for the highest 2% near 3.3. The sample holds the highest values, similar sequences and a random draw of the others, so the mix is not that of the screen.

Biological target: MAX:MAX (p21) (human, UniProt P61244-2 1-151)
Assay: protein-binding microarray (anti-MAX antibody); PBM: 15 mM Tris-HCl pH 7.5, 100 mM KCl, 0.075% NP40, 7.5 mM beta-mercaptoethanol, 375 ng/ul BSA, 8 ng/ul poly(dA-dT):(dA-dT), 550 ng complex, 60 min, room tempe; high values mean tight binding
Settings: protein: recombinant; tags: 6xHis; chain copies: 2; label: 3' end of printed strand (linker) attached to glass slide; dsDNA, one strand shown
Summary of the method: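 Binding, given as log2 normalized fluorescence, was measured on a custom Agilent glass array. The array bore ~5000 unique 12-nt sequences spotted in triplicate and converted to double strands by primer extension. It was incubated with 550 ng of human His-tagged MYC:MAX or MAX:MAX dimers from E. coli for 60 min at room temperature in Tris-KCl buffer, pH 7.5, with NP40, BSA and poly(dA-dT) competitor, and bound protein was detected with anti-MAX and secondary antibodies and scanned at 543 nm.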

Chain of MAX:MAX (p21) (P61244 other isoform, or with tags, fused parts or gaps): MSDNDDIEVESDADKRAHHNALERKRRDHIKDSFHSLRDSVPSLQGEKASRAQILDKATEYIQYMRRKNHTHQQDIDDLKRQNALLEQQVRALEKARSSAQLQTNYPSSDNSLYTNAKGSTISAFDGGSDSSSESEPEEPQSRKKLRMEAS

For “CCGGCTGACCGCGAGTATTAATAGCTAAGATTACTATATCGACG”, which binding signal is on record?
Its binding signal is 1.06 log2 normalized fluorescence.

How did the binding signal turn out when “CCGGCTGACCGTGTGTATTAATAGCTAAGATTACTATATCGACG” was run?
Its binding signal is 1.49 log2 normalized fluorescence.

How did the binding signal turn out when “CCGGCTGGCACGTGGTTTTAATAGCTAAGATTACTATATCGACG” was run?
Its binding signal is 3.33 log2 normalized fluorescence.

For “CCGGCACACACGTGGTATTAATAGCTAAGATTACTATATCGACG”, which binding signal is on record?
The binding signal was 3.32 log2 normalized fluorescence.

For “CCGGCGCGCACGTGGTATTAATAGCTAAGATTACTATATCGACG”, which binding signal is on record?
Its binding signal is 3.39 log2 normalized fluorescence.

With “CCGGCTGACACGTGGGGTTAATAGCTAAGATTACTATATCGACG” as the sequence, how does the binding signal read?
The binding signal was 3.36 log2 normalized fluorescence.

How did the binding signal turn out when “CCGGCTCGCACGTGGTATTAATAGCTAAGATTACTATATCGACG” was run?
The binding signal was 3.41 log2 normalized fluorescence.

With “CCGGCTGAGATCACGTATTAATAGCTAAGATTACTATATCGACG” as the sequence, how does the binding signal read?
Its binding signal is 0.425 log2 normalized fluorescence.

For “CCGGCTGACACGTGTGGTTAATAGCTAAGATTACTATATCGACG”, which binding signal is on record?
The binding signal was 3.39 log2 normalized fluorescence.

Which binding signal does the source give for “CCGGCTAACACGTTGTATTAATAGCTAAGATTACTATATCGACG” here?
The binding signal was 3.12 log2 normalized fluorescence.

For “CCGGCTGACACGTGGACTTAATAGCTAAGATTACTATATCGACG”, which binding signal is on record?
Its binding signal is 3.07 log2 normalized fluorescence.

How did the binding signal turn out when “CCGGCTGACCCATGGTATTAATAGCTAAGATTACTATATCGACG” was run?
The binding signal was 2.08 log2 normalized fluorescence.

With “CCGGCTGACACGTTAGATTAATAGCTAAGATTACTATATCGACG” as the sequence, how does the binding signal read?
Its binding signal is 2.59 log2 normalized fluorescence.

Which binding signal does the source give for “CCGGCTGACCTGCTGTATTAATAGCTAAGATTACTATATCGACG” here?
Its binding signal is 0.214 log2 normalized fluorescence.

With “CCGGCATACACGTGGTATTAATAGCTAAGATTACTATATCGACG” as the sequence, how does the binding signal read?
Its binding signal is 3.25 log2 normalized fluorescence.

With “CCGGCTGATACGCCGTATTAATAGCTAAGATTACTATATCGACG” as the sequence, how does the binding signal read?
The binding signal was -0.497 log2 normalized fluorescence.

“CCGGCTGTCACGTGATATTAATAGCTAAGATTACTATATCGACG” was tested. Which binding signal did it give?
Its binding signal is 3.2 log2 normalized fluorescence.

For “CCGGCTGACTCACTGTATTAATAGCTAAGATTACTATATCGACG”, which binding signal is on record?
Its binding signal is -0.209 log2 normalized fluorescence.

With “CCGGCTGACACGTGTTTTTAATAGCTAAGATTACTATATCGACG” as the sequence, how does the binding signal read?
Its binding signal is 3.34 log2 normalized fluorescence.

Which binding signal does the source give for “CCGGCCAGCACGTGGTATTAATAGCTAAGATTACTATATCGACG” here?
The binding signal was 3.24 log2 normalized fluorescence.

“CCGGCTGCCACGTGGTGTTAATAGCTAAGATTACTATATCGACG” was tested. Which binding signal did it give?
The binding signal was 3.07 log2 normalized fluorescence.

“CCGGCTGAGTCTGCGTATTAATAGCTAAGATTACTATATCGACG” was tested. Which binding signal did it give?
The binding signal was -0.699 log2 normalized fluorescence.

Which binding signal does the source give for “CCGGCTTACACGTGCTATTAATAGCTAAGATTACTATATCGACG” here?
The binding signal was 3.57 log2 normalized fluorescence.

For “CCGGCTGACACGTCGTTTTAATAGCTAAGATTACTATATCGACG”, which binding signal is on record?
Its binding signal is 1.92 log2 normalized fluorescence.

Which binding signal does the source give for “CCGGCGGACTCGTGGTATTAATAGCTAAGATTACTATATCGACG” here?
The binding signal was 3.3 log2 normalized fluorescence.

“CCGGCTGACAACACGTATTAATAGCTAAGATTACTATATCGACG” was tested. Which binding signal did it give?
The binding signal was 0.856 log2 normalized fluorescence.

With “CCGGCTGAGGGGGAGTATTAATAGCTAAGATTACTATATCGACG” as the sequence, how does the binding signal read?
The binding signal was 1.48 log2 normalized fluorescence.

“CCGGCTTACACGTGGTATTAATAGCTAAGATTACTATATCGACG” was tested. Which binding signal did it give?
The binding signal was 3.3 log2 normalized fluorescence.

How did the binding signal turn out when “CCGGCTGAAGGCAAGTATTAATAGCTAAGATTACTATATCGACG” was run?
The binding signal was -0.39 log2 normalized fluorescence.

For “CCGGCTGATTCACGGTATTAATAGCTAAGATTACTATATCGACG”, which binding signal is on record?
Its binding signal is 0.000807 log2 normalized fluorescence.

“CCGGCTGACTAATGGTATTAATAGCTAAGATTACTATATCGACG” was tested. Which binding signal did it give?
Its binding signal is -0.355 log2 normalized fluorescence.

How did the binding signal turn out when “CCGGCTGACACGTGGAGTTAATAGCTAAGATTACTATATCGACG” was run?
Its binding signal is 2.99 log2 normalized fluorescence.

“CCGGCCGGCACGTGGTATTAATAGCTAAGATTACTATATCGACG” was tested. Which binding signal did it give?
The binding signal was 3.27 log2 normalized fluorescence.

For “CCGGCTGAGGACTTGTATTAATAGCTAAGATTACTATATCGACG”, which binding signal is on record?
The binding signal was -0.44 log2 normalized fluorescence.

With “CCGGCTGAAGCCTGGTATTAATAGCTAAGATTACTATATCGACG” as the sequence, how does the binding signal read?
The binding signal was 0.476 log2 normalized fluorescence.

Which binding signal does the source give for “CCGGCTGACACGTAGAGTTAATAGCTAAGATTACTATATCGACG” here?
Its binding signal is 0.996 log2 normalized fluorescence.

For “CCGGCTGACACGTGTAGTTAATAGCTAAGATTACTATATCGACG”, which binding signal is on record?
The binding signal was 3.17 log2 normalized fluorescence.

“CCGGCTGACACGTGCCATTAATAGCTAAGATTACTATATCGACG” was tested. Which binding signal did it give?
Its binding signal is 3 log2 normalized fluorescence.

How did the binding signal turn out when “CCGGCTGACACGTGGAATTAATAGCTAAGATTACTATATCGACG” was run?
Its binding signal is 3.16 log2 normalized fluorescence.

Which binding signal does the source give for “CCGGCTGACACGTGGTATTAATAGCTAAGATTACTATATCGACG” here?
Its binding signal is 3.19 log2 normalized fluorescence.

“CCGGCCGTCACGTGGTATTAATAGCTAAGATTACTATATCGACG” was tested. Which binding signal did it give?
The binding signal was 3.18 log2 normalized fluorescence.

For “CCGGCTCACACCTCGTATTAATAGCTAAGATTACTATATCGACG”, which binding signal is on record?
Its binding signal is 2.28 log2 normalized fluorescence.

For “CCGGCTGAATGGGCGTATTAATAGCTAAGATTACTATATCGACG”, which binding signal is on record?
Its binding signal is 0.274 log2 normalized fluorescence.

Which binding signal does the source give for “CCGGCTGACACGTGCTCTTAATAGCTAAGATTACTATATCGACG” here?
Its binding signal is 3.24 log2 normalized fluorescence.

Which binding signal does the source give for “CCGGCATAGTATACAATTTAATAGCTAAGATTACTATATCGACG” here?
Its binding signal is 0.0214 log2 normalized fluorescence.

With “CCGGCTGAGACGTGGGATTAATAGCTAAGATTACTATATCGACG” as the sequence, how does the binding signal read?
Its binding signal is 0.979 log2 normalized fluorescence.

Which binding signal does the source give for “CCGGCTGAGAGCGCGTATTAATAGCTAAGATTACTATATCGACG” here?
The binding signal was -0.456 log2 normalized fluorescence.

With “CCGGCTGACATACAGTATTAATAGCTAAGATTACTATATCGACG” as the sequence, how does the binding signal read?
The binding signal was 0.345 log2 normalized fluorescence.

How did the binding signal turn out when “CCGGCTGAAGGCACGTATTAATAGCTAAGATTACTATATCGACG” was run?
The binding signal was 0.169 log2 normalized fluorescence.

“CCGGCTGACACGTGAAGTTAATAGCTAAGATTACTATATCGACG” was tested. Which binding signal did it give?
Its binding signal is 3.15 log2 normalized fluorescence.

For “CCGGCTGAGGGTTCGTATTAATAGCTAAGATTACTATATCGACG”, which binding signal is on record?
Its binding signal is -0.732 log2 normalized fluorescence.

How did the binding signal turn out when “CCGGCAGACACGTGGTCTTAATAGCTAAGATTACTATATCGACG” was run?
Its binding signal is 3.43 log2 normalized fluorescence.

For “CCGGCCGACACGCGGTTTTAATAGCTAAGATTACTATATCGACG”, which binding signal is on record?
The binding signal was 3.18 log2 normalized fluorescence.

For “CCGGCTGACACGCGGTCTTAATAGCTAAGATTACTATATCGACG”, which binding signal is on record?
The binding signal was 3.32 log2 normalized fluorescence.
